Screen size: about 5,500 compounds; about 2,000 (36%) were called active. Roughly 18% stayed inconclusive and do not appear here. No stated cut-off is given here; in the data, active means normalized growth mostly below about 0.91 (no sharp cut-off); inconclusive means no clear call, values can overlap the other calls; inactive means mostly above about 0.92. The list shows a part of the results.
Assay: chemical genetic growth profiling, strain panel (AID 1159580);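 further: tested at 20 µM; growth read once vehicle control cultures reached saturation at 30 °C; 1 = growth at the plate median or of vehicle wells; lower values mean less growth of the strain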
Conditions: growth OD

Measured: normalized growth

COc1c(Br)cc([N+](=O)[O-])c(OC)c1C(N)=O
inactive: S. cerevisiae deletion strains, locus YBR229C, strain ROT2, hits give low values 1.03 | S. cerevisiae deletion strains, locus YCL061C, strain MRC1, hits give low values 1.01 | S. cerevisiae deletion strains, locus YDL101C, strain DUN1, hits give low values 1.03 | S. cerevisiae deletion strains, locus YDL134C, strain PPH21, hits give low values 1.01 | S. cerevisiae deletion strains, locus YDR150W, strain NUM1, hits give low values 0.986 | S. cerevisiae deletion strains, locus YEL061C, strain CIN8, hits give low values 1.02 | S. cerevisiae deletion strains, locus YGR078C, strain PAC10, hits give low values 1.02 | S. cerevisiae deletion strains, locus YHR030C, strain SLT2, hits give low values 1.07 | S. cerevisiae deletion strains, locus YHR087W, strain rtc3, hits give low values 1.01 | S. cerevisiae deletion strains, locus YJL187C, strain SWE1, hits give low values 1 | S. cerevisiae deletion strains, locus YJR043C, strain POL32, hits give low values 1.04 | S. cerevisiae deletion strains, locus YJR075W, strain HOC1, hits give low values 1.01 | S. cerevisiae deletion strains, locus YLR039C, strain RIC1, hits give low values 1.02 | S. cerevisiae deletion strains, locus YLR058C, strain SHM2 (second series), hits give low values 1.01 | S. cerevisiae deletion strains, locus YLR085C, strain ARP6, hits give low values 1.02 | S. cerevisiae deletion strains, locus YLR262C, strain YPT6, hits give low values 1.01 | S. cerevisiae deletion strains, locus YML094W, strain GIM5, hits give low values 1 | S. cerevisiae deletion strains, locus YMR219W, strain ESC1, hits give low values 1.03 | S. cerevisiae deletion strains, locus YMR263W, strain SAP30, hits give low values 0.946 | S. cerevisiae deletion strains, locus YNL153C, strain GIM3, hits give low values 1.02 | S. cerevisiae deletion strains, locus YNL298W, strain CLA4 (second series), hits give low values 1.01 | S. cerevisiae deletion strains, locus YNL322C, strain KRE1, hits give low values 1.02 | S. cerevisiae deletion strains, locus YNR030W, strain Alg12, hits give low values 1.03 | S. cerevisiae deletion strains, locus YPL055C, strain LGE1, hits give low values 0.928 | S. cerevisiae deletion strains, locus YPL241C, strain CIN2, hits give low values 1.02 | S. cerevisiae deletion strains, locus YPR135W, strain CTF4, hits give low values 1.1 | S. cerevisiae strains, strain wild type, hits give low values 1.03
